Test results from article PMC9574860, “Chemical Toolkit for PARK7: Potent, Selective, and High-Throughput” (Journal of Medicinal Chemistry, 2022).
Screen size: about 7,900 compounds; about 400 (5.1%) showed an effect of 50% or more. For the sample, strong results were picked, then their nearest neighbours and some compounds at random.

Each compound was assayed against Parkinson's disease protein 7 (PARK7/DJ1) (human, UniProt Q99497) (assay: primary screen, percent inhibition; read as competition with a fluorescent probe by fluorescence polarization; higher = more effect of the substance). Conditions: 100 µM.
Sequence of Parkinson's disease protein 7 (PARK7/DJ1) (Q99497 whole entry, looked up, the tested form may be a part): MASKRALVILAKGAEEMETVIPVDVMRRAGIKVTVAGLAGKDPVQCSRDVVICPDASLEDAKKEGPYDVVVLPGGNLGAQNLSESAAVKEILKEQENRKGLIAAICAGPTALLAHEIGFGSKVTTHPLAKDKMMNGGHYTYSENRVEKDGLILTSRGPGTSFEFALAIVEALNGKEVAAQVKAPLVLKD
Outline: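 Fluorescence-polarization probe displacement (JYQ-107, 20 nM final, 2 h) after 2 h preincubation of PARK7 (0.2 μM final) with each fragment at 100 μM final. Read-out ex/em 480/520 nm; remaining activity derived from FP signal loss relative to reference controls.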
In the case of `O=C(CCl)NC1CCCCNC1=O` (stereo not shown), the Inhibition % is reported as 13.7%. Compound `C=CC(=O)N1CC(=O)Nc2ccccc21` has an Inhibition % of 10%. In the case of `Cc1noc(C)c1Cn1c(-c2ccccc2)noc1=O`, the Inhibition % is reported as 14.3%. `O=C(CCl)NNC(=O)c1ccccc1` gave an Inhibition % of -3.2%. `C=CC(=O)Nc1ccc(Br)cc1` showed an Inhibition % of 6.59%. `CCc1cc(S(=O)(=O)n2ccnc2)ccc1OC` was tested, and the Inhibition % was 7.72%. Compound `CN(Cc1ccc(Cl)c(Cl)c1)C(=O)CCl` has an Inhibition % of 43.3%. `Cc1[nH]c2ccccc2c1C(=O)CCl` gave an Inhibition % of 6.53%. With `N#CC(=Cc1ccc(F)cc1)C(=O)O` the Inhibition % was 2.9%. With `COc1cc(OC(F)F)ccc1B1OC(C)(C)C(C)(C)O1` the Inhibition % was -1.65%. With `N#Cc1ncn(CCCOc2ccc(Cl)cc2)n1` the Inhibition % was 9.73%. `CCc1cc2c(=O)n(CCS(=O)(=O)F)cnc2s1` was tested, and the Inhibition % was 9.17%. In the case of `N#CC(=Cc1ccc(CSC(F)F)o1)C(N)=O`, the Inhibition % is reported as 16.4%. Compound `Cc1cc(C=C(C#N)C(=O)O)c(C)n1CC(C)C` has an Inhibition % of 8.48%. Work on `CS(=O)(=O)NCCc1ccc(C(=O)CCl)cc1` yielded an Inhibition % of 82.8%. With `O=C(CCl)Nc1ccc(Cl)cc1F` the Inhibition % was 49.7%. For `O=C(CCl)NCc1ccc(C(=O)N2CCCC2)cc1`, the Inhibition % was 4.96%. `O=C(O)CCNS(=O)(=O)C=Cc1ccccc1` gave an Inhibition % of 6.07%. Work on `O=C1OCCC1N1CCN(C(=O)c2cccs2)CC1` (stereo not shown) yielded an Inhibition % of 9.27%. In the case of `C=CC(=O)Nc1cc(CC(C)(C)C)nn1C`, the Inhibition % is reported as 8.54%. Work on `O=C(O)Cc1ccccc1CS` yielded an Inhibition % of 89.6%. `Cc1cc(C(=O)Nc2cccc(S(=O)(=O)F)c2)nn1C(C)(C)C` gave an Inhibition % of 32.8%. `N#Cc1nccn1Cc1cc(F)cc(F)c1` gave an Inhibition % of 5.08%. In the case of `Cc1ccc(Oc2ccc(Cl)cc2NC(=O)CCl)cc1`, the Inhibition % is reported as 2.17%. `COc1ccc(C2=CCN(C(=O)CCl)CC2)cc1` showed an Inhibition % of 78.7%. For `Cc1csc(-n2c(C)cc(C(=O)CCl)c2C)n1`, the Inhibition % was 51%. `CCn1cc(S(=O)(=O)Oc2cccc(F)c2)nc1C` gave an Inhibition % of 3.67%. With `CN(CCc1nccs1)C(=O)c1cccnc1S` the Inhibition % was 5.89%. For `CCN(C(=O)CCl)c1ccc(F)cc1`, the Inhibition % was 31.3%. In the case of `Cc1ccc(-c2nnc(SC3CC(C)OC3=O)o2)cc1` (stereo not shown), the Inhibition % is reported as 7.51%. Compound `Cc1ccnc(S)n1.Cl` has an Inhibition % of 5.09%. `C=CC(=O)NCCCC(=O)N1CCc2sccc2C1` showed an Inhibition % of 10.7%. Compound `CC(=O)NCc1ccc(C(=O)CCl)s1` has an Inhibition % of 91.1%. Compound `O=C(CCl)NC(=O)Nc1ccccc1F` has an Inhibition % of -2.13%. Work on `Cc1ccc(CN2CCCN(C(=O)CCl)CC2)cc1.Cl` yielded an Inhibition % of 13%. Compound `C=CC(=O)N1CCCN(Cc2nccn2C)CC1` has an Inhibition % of 10.6%. Work on `O=C1CCc2cc(C(=O)CCl)ccc2N1` yielded an Inhibition % of 52.8%. Work on `CCN(CC)S(=O)(=O)c1cc(NC(=O)CCl)ccc1C` yielded an Inhibition % of 7.16%. Compound `N#Cc1ccc(NC(=O)CCCl)cc1` has an Inhibition % of 9.81%. In the case of `Cc1cc(C(=O)Cn2cnc(C#N)n2)c(C)n1C(C)C`, the Inhibition % is reported as 11.7%. `C=CC(=O)Nc1nc2cnccn2n1` showed an Inhibition % of 23%. Compound `O=C(CCl)Nc1ccc(N2CCCCCC2)cc1` has an Inhibition % of 99.5%. `O=C(O)c1ccc(CCCl)cc1` gave an Inhibition % of 8.12%. `O=C(CCl)c1ccc(Cl)s1` was tested, and the Inhibition % was 94.6%. `O=C(NNS(=O)(=O)c1ccc(S(=O)(=O)F)cc1)C1CCC1` gave an Inhibition % of 10.2%. Compound `O=C(CCl)N(C1CCCCC1)C1CCS(=O)(=O)C1` (stereo not shown) has an Inhibition % of 1.27%. `Cn1ccc(Nc2ccc(S(=O)(=O)F)cn2)n1` was tested, and the Inhibition % was 4.77%. With `Cc1cccc(OCC(=O)Nc2ccc(S(=O)(=O)F)cc2)c1` the Inhibition % was 9.17%. `Cn1ccc(C(=O)CCl)c1` showed an Inhibition % of 49%. In the case of `CCCc1nnc(NS(=O)(=O)c2cccc(S(=O)(=O)F)c2)o1`, the Inhibition % is reported as 98.8%. `CN(CC(=O)Nc1ccc(Cl)cc1)C(=O)CCl` was tested, and the Inhibition % was 75.9%. Compound `CCn1nc(C)c(C(=O)CCl)n1` has an Inhibition % of 13.1%. `C=CC(=O)N1CCC(CS(C)(=O)=O)C1` (stereo not shown) gave an Inhibition % of 4.28%. `C=CC(=O)NCC1OCCc2ccccc21` (stereo not shown) gave an Inhibition % of 7.98%. Compound `C=CC(=O)NC1CCN(c2cnn(C)c2)C1` (stereo not shown) has an Inhibition % of 33.9%. With `Cl.O=S(=O)(F)C1CCCNC1` (stereo not shown) the Inhibition % was 8.33%. Work on `O=Cc1cccc(C(=O)O)c1O` yielded an Inhibition % of 24.2%. Work on `Cc1cc(C(=O)CCl)c(C)n1-c1ncn[nH]1` yielded an Inhibition % of 60%. `COC(=O)c1ccc(Cl)c(S(=O)(=O)F)c1` showed an Inhibition % of 9.08%. Work on `Cc1nc2ccccc2nc1S` yielded an Inhibition % of 2.7%. Compound `N#CSc1ccc(NC(=O)CCl)c(Cl)c1` has an Inhibition % of 55.8%. `CCOc1cc(C)c(Cl)cc1S(=O)(=O)n1cnc(C)c1` showed an Inhibition % of 5.28%. With `O=C(CCl)c1ccc(O)c(O)c1` the Inhibition % was 75.1%. Compound `CN(c1ccccc1)S(=O)(=O)C=Cc1ccccc1` has an Inhibition % of 4.34%. `Cc1cc(C(=O)CCl)c(C)n1-c1nccs1` was tested, and the Inhibition % was 4.37%. Compound `CC1(C)OB(c2ccc(OCCS(C)(=O)=O)cc2)OC1(C)C` has an Inhibition % of -1.19%. For `N#Cc1cc(F)ccn1`, the Inhibition % was 5.03%. In the case of `Cc1nn(C)c(NS(=O)(=O)C=Cc2ccccc2)c1C`, the Inhibition % is reported as 11.2%. With `CN1CN=C(S)NC1` the Inhibition % was 3.57%. Work on `Cn1ncc(C(=O)CCl)n1` yielded an Inhibition % of 95.3%. `OB(O)C1=CCN(Cc2cc3n(n2)CCC3)CC1` was tested, and the Inhibition % was 33.1%. With `C=CC(=O)NCc1cc(C)on1` the Inhibition % was 8.31%. `CN(CCc1ccccc1)c1nccnc1C#N` was tested, and the Inhibition % was 3.72%. `Cc1cc(B2OC(C)(C)C(C)(C)O2)cc(N)n1` was tested, and the Inhibition % was 5.05%. `CSc1ccccc1NC(=O)CN(C)C(=O)CCl` showed an Inhibition % of 34.6%. In the case of `O=C(CCl)c1ccc(CC(=O)N2CCOCC2)s1`, the Inhibition % is reported as 7.37%. In the case of `CN(C(=O)c1cc(C(N)=O)cs1)C1CC(C)(C)OC1=O` (stereo not shown), the Inhibition % is reported as 7.6%. `O=S(=O)(F)Cc1ccccc1Cl` was tested, and the Inhibition % was 7.95%. With `Cc1csc(NS(=O)(=O)c2cccc(S(=O)(=O)F)c2)n1` the Inhibition % was 83.9%. `CN1CCC(CNc2ccc(C#N)nc2)CC1` gave an Inhibition % of 1.29%. Work on `CC(=O)Nc1ccc(NC2SC(=O)NC2=O)cc1` (stereo not shown) yielded an Inhibition % of 66.6%. `Cc1ccc(Sc2ccc(NC(=O)CCl)cc2)cc1C` was tested, and the Inhibition % was 34.5%.
